Assay results as given in PubChem BioAssay AID1159580 (chemical genetic matrix, 2015).
Several values for one entry are separate records, joined by “and”; a condition that tells them apart may be missing. Identical values can stand only once. In all, about 5,500 compounds went through this assay and about 2,000 (36%) were called active. Roughly 18% stayed inconclusive and do not appear here. Cut-off read from the data, not from the text of the source: active = normalized growth mostly below about 0.91 (no sharp cut-off); inconclusive = no clear call, values can overlap the other calls; inactive = mostly above about 0.92. The list shows a part of the results.

Experiment: chemical genetic growth profiling, strain panel (AID 1159580);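 note: tested at 20 µM; growth read once vehicle control cultures reached saturation at 30 °C; 1 = growth at the plate median or of vehicle wells; lower values mean less growth of the strain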
Details: growth OD

Measured: normalized growth

Cc1c(OCC(F)(F)F)ccnc1CS(=O)c1nc2ccccc2[nH]1 (stereo not given)
inactive: S. cerevisiae deletion strains, locus YJR075W, strain HOC1, stronger effect = lower value 0.948 and 0.981 | S. cerevisiae deletion strains, locus YKL009W, strain mrt4, stronger effect = lower value 0.991 | S. cerevisiae deletion strains, locus YKL068W, stronger effect = lower value 0.997 | S. cerevisiae deletion strains, locus YKL085W, strain MDH1 (second series), stronger effect = lower value 0.939 | S. cerevisiae deletion strains, locus YKL085W, strain MDH1, stronger effect = lower value 0.939 | S. cerevisiae deletion strains, locus YKL160W, strain elf1, stronger effect = lower value 1.01 | S. cerevisiae deletion strains, locus YKL190W, strain CNB1, stronger effect = lower value 0.987 | S. cerevisiae deletion strains, locus YKR001C, strain vps1, stronger effect = lower value 0.914 | S. cerevisiae deletion strains, locus YKR026C, strain gcn3, stronger effect = lower value 1 | S. cerevisiae deletion strains, locus YKR091W, strain srl3, stronger effect = lower value 1.01 | S. cerevisiae deletion strains, locus YLL001W, strain dnm1, stronger effect = lower value 1.01 | S. cerevisiae deletion strains, locus YLL026W, stronger effect = lower value 1.02 | S. cerevisiae deletion strains, locus YLL041C, strain sdh2, stronger effect = lower value 1.01 | S. cerevisiae deletion strains, locus YLR027C, strain aat2, stronger effect = lower value 1.01 | S. cerevisiae deletion strains, locus YLR039C, strain RIC1, stronger effect = lower value 0.985 | S. cerevisiae deletion strains, locus YLR058C, strain SHM2, stronger effect = lower value 0.966 | S. cerevisiae deletion strains, locus YLR102C, strain apc9, stronger effect = lower value 1 | S. cerevisiae deletion strains, locus YLR221C, strain rsa3, stronger effect = lower value 1 | S. cerevisiae deletion strains, locus YLR258W, strain gsy2, stronger effect = lower value 1.02 | S. cerevisiae deletion strains, locus YLR262C, strain YPT6 (second series), stronger effect = lower value 1.05 | S. cerevisiae deletion strains, locus YLR262C, strain YPT6, stronger effect = lower value 0.998 | S. cerevisiae deletion strains, locus YLR320W, strain mms22, stronger effect = lower value 1.01 | S. cerevisiae deletion strains, locus YLR330W, strain CHS5, stronger effect = lower value 0.987 | S. cerevisiae deletion strains, locus YLR342W, strain FKS1 (second series), stronger effect = lower value 0.926 | S. cerevisiae deletion strains, locus YLR342W, strain FKS1, stronger effect = lower value 1.04 | S. cerevisiae deletion strains, locus YLR357W, strain rsc2, stronger effect = lower value 1.01 | S. cerevisiae deletion strains, locus YLR370C, strain arc18, stronger effect = lower value 1.02 | S. cerevisiae deletion strains, locus YLR371W, strain rom2, stronger effect = lower value 0.989 | S. cerevisiae deletion strains, locus YLR384C, strain iki3, stronger effect = lower value 1.02 | S. cerevisiae deletion strains, locus YML016C, strain PPZ1, stronger effect = lower value 0.979 | S. cerevisiae deletion strains, locus YML032C, strain rad52, stronger effect = lower value 0.93 | S. cerevisiae deletion strains, locus YML120C, strain ndi1, stronger effect = lower value 1.02 | S. cerevisiae deletion strains, locus YML124C, strain tub3, stronger effect = lower value 0.997 | S. cerevisiae deletion strains, locus YMR058W, strain fet3, stronger effect = lower value 1.01 | S. cerevisiae deletion strains, locus YMR078C, strain ctf18, stronger effect = lower value 0.989 | S. cerevisiae deletion strains, locus YMR125W, strain sto1, stronger effect = lower value 1.02 | S. cerevisiae deletion strains, locus YMR129W, stronger effect = lower value 1.02 | S. cerevisiae deletion strains, locus YMR205C, strain PFK2, stronger effect = lower value 1.04 | S. cerevisiae deletion strains, locus YMR223W, strain ubp8, stronger effect = lower value 0.981 | S. cerevisiae deletion strains, locus YMR231W, strain pep5, stronger effect = lower value 1.02 | S. cerevisiae deletion strains, locus YMR263W, strain SAP30, stronger effect = lower value 0.97 and 0.99 | S. cerevisiae deletion strains, locus YMR307W, strain GAS1, stronger effect = lower value 0.907 | S. cerevisiae deletion strains, locus YNL067W, strain RPL9B, stronger effect = lower value 0.958 | S. cerevisiae deletion strains, locus YNL071W, strain lat1, stronger effect = lower value 1.01 | S. cerevisiae deletion strains, locus YNL128W, strain TEP1, stronger effect = lower value 0.974 | S. cerevisiae deletion strains, locus YNL153C, strain GIM3, stronger effect = lower value 0.956 | S. cerevisiae deletion strains, locus YNL175C, strain NOP13, stronger effect = lower value 0.996 | S. cerevisiae deletion strains, locus YNL197C, strain WHI3, stronger effect = lower value 0.998 | S. cerevisiae deletion strains, locus YNL209W, strain ssb2, stronger effect = lower value 1.01 | S. cerevisiae deletion strains, locus YNL224C, strain SQS1, stronger effect = lower value 0.993 | S. cerevisiae deletion strains, locus YNL233W, strain BNI4, stronger effect = lower value 0.941 | S. cerevisiae deletion strains, locus YNL248C, strain rpa49, stronger effect = lower value 1.02 | S. cerevisiae deletion strains, locus YNL250W, strain rad50, stronger effect = lower value 0.902 | S. cerevisiae deletion strains, locus YNL322C, strain KRE1 (second series), stronger effect = lower value 1.02 | S. cerevisiae deletion strains, locus YNL322C, strain KRE1, stronger effect = lower value 0.998 | S. cerevisiae deletion strains, locus YNR049C, strain mso1, stronger effect = lower value 1.01 | S. cerevisiae deletion strains, locus YNR052C, strain pop2, stronger effect = lower value 0.98 | S. cerevisiae deletion strains, locus YOL006C, strain TOP1, stronger effect = lower value 0.989 | S. cerevisiae deletion strains, locus YOL012C, strain htz1 0.898 | S. cerevisiae deletion strains, locus YOL147C, strain pex11, stronger effect = lower value 0.965 | S. cerevisiae deletion strains, locus YOR001W, strain rrp6, stronger effect = lower value 1.02 | S. cerevisiae deletion strains, locus YOR061W, strain CKA2, stronger effect = lower value 0.992 | S. cerevisiae deletion strains, locus YOR069W, strain VPS5, stronger effect = lower value 0.989 | S. cerevisiae deletion strains, locus YOR070C, strain gyp1, stronger effect = lower value 1.02 | S. cerevisiae deletion strains, locus YOR080W, strain dia2, stronger effect = lower value 1.01 | S. cerevisiae deletion strains, locus YOR083W, strain WHI5 (second series), stronger effect = lower value 0.966 | S. cerevisiae deletion strains, locus YOR083W, strain WHI5, stronger effect = lower value 1.01 | S. cerevisiae deletion strains, locus YOR106W, strain vam3, stronger effect = lower value 0.991 | S. cerevisiae deletion strains, locus YOR136W, strain idh2, stronger effect = lower value 0.979 | S. cerevisiae deletion strains, locus YOR144C, strain elg1, stronger effect = lower value 0.977 | S. cerevisiae deletion strains, locus YOR184W, strain ser1, stronger effect = lower value 0.881 | S. cerevisiae deletion strains, locus YOR231W, strain MKK1, stronger effect = lower value 0.91 | S. cerevisiae deletion strains, locus YOR265W, strain rbl2, stronger effect = lower value 1.02 | S. cerevisiae deletion strains, locus YOR270C, strain vph1, stronger effect = lower value 1.06 | S. cerevisiae deletion strains, locus YOR290C, strain snf2, stronger effect = lower value 1.01 | S. cerevisiae deletion strains, locus YOR316C, strain cot1, stronger effect = lower value 0.988 | S. cerevisiae deletion strains, locus YPL051W, strain arl3, stronger effect = lower value 0.993 | S. cerevisiae deletion strains, locus YPL055C, strain LGE1, stronger effect = lower value 0.955 and 0.953 | S. cerevisiae deletion strains, locus YPL078C, strain atp4, stronger effect = lower value 1.02 | S. cerevisiae deletion strains, locus YPL106C, strain sse1, stronger effect = lower value 1.01 | S. cerevisiae deletion strains, locus YPL240C, strain hsp82, stronger effect = lower value 1.02 | S. cerevisiae deletion strains, locus YPL241C, strain CIN2, stronger effect = lower value 1 | S. cerevisiae deletion strains, locus YPR119W, strain clb2, stronger effect = lower value 0.996 | S. cerevisiae deletion strains, locus YPR141C, strain kar3, stronger effect = lower value 1.01 | S. cerevisiae deletion strains, locus YPR163C, strain tif3, stronger effect = lower value 0.976 | S. cerevisiae deletion strains, locus YPR167C, strain met16, stronger effect = lower value 0.988 | S. cerevisiae deletion strains, strain wtn01, stronger effect = lower value 0.95 | S. cerevisiae strains, strain wild type, stronger effect = lower value 0.972
active: S. cerevisiae deletion strains, locus YLR113W, strain HOG1, stronger effect = lower value 0.581 | S. cerevisiae deletion strains, locus YLR268W, strain sec22, stronger effect = lower value 0.826 | S. cerevisiae deletion strains, locus YLR418C, strain cdc73, stronger effect = lower value 0.828 | S. cerevisiae deletion strains, locus YNL183C, strain NPR1, stronger effect = lower value 0.789 | S. cerevisiae deletion strains, locus YNL271C, strain bni1, stronger effect = lower value 0.913 | S. cerevisiae deletion strains, locus YNL298W, strain CLA4, stronger effect = lower value 0.834 | S. cerevisiae deletion strains, locus YNL307C, strain MCK1, stronger effect = lower value 0.872
